Data: the supplement of paper PMC3334620
Over roughly 33,000 sequences, “E-score (-0.5 to 0.5)” has its median near -0.035; the highest 2% begin near 0.34. Many of the other results were omitted from the sample, so the highest values are more common in it than they were.

What follows are sequences tested against T1, Mot3 (UniProt P54785) (assay: PBM E-score (8-mer binding enrichment) (E-score (-0.5 to 0.5)); higher = stronger / more preferred TF binding). Details: protein concentration: 200 nM; construct: GST-full length.
T1 sequence: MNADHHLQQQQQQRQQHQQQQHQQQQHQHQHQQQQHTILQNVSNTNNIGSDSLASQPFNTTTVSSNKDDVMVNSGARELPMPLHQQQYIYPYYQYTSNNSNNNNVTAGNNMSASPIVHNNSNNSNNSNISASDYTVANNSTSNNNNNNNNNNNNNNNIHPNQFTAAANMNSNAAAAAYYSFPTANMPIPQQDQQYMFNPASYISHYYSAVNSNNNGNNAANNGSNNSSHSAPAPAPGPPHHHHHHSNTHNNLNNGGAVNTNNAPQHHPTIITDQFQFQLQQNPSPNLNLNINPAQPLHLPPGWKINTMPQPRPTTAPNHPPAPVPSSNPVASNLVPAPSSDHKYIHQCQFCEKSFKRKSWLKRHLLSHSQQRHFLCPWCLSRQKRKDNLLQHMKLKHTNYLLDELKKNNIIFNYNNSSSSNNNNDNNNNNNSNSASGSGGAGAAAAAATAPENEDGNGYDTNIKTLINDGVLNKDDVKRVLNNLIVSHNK
Method in brief: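 Yeast transcription factors, full-length or as DNA-binding domains, were expressed with a GST tag using PURExpress in vitro transcription/translation. At about 100-200 nM they were applied to universal all-10-mer Agilent arrays, double-stranded by primer extension on fresh or once-stripped slides. Fluorescent anti-GST detected bound protein, and masliner normalised the scans. E-scores for ungapped eight-base words, pooled with reverse complements, came from the Universal PBM Analysis Suite.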

Sequence	PBM E-score
GCCTTGTA	0.354
TAAAGGAA	0.383
ATGTGTAA	0.352
GTGGATGA	-0.0229
GAATCGGC	-0.269
ATAGGCAT	0.412
ACATGTAC	0.333
ACGAACAT	0.109
ACTTGATA	0.0522
ATAACACG	0.391
CCCTTGCG	-0.214
AACTGGAT	-0.153
CAGGTACA	0.406
AACTGGTG	-0.193
CACATACA	0.239
ACCGCTCC	-0.258
GGTTCCAA	-0.208
ATACGGTC	-0.061
GCTTTACA	0.325
CCCTTGTA	0.237
CGTGTTGC	0.242
GAAGGATA	-0.0542
CCATGTAA	0.411

Sequence	PBM E-score
TCATTAGA	0.0474
AACACGAG	0.288
CAGCCAGA	-0.3
CAACATGC	0.345
CGATGGCC	-0.268
AAAAGGAA	0.36
CGCGTGGC	-0.155
CCATCTCC	-0.26
CCAACACG	0.299
AAGCGACG	-0.15
CCCAGGAC	-0.288
CACACGGA	0.0661
ATGTATTC	0.363
GGACAGCA	-0.224
CCATGTAG	0.346
ATAGGTGC	0.24
CGATACTC	-0.259
GCTAGGCC	-0.374
AATTGGTA	0.113
CGGTTTAC	0.134
ACAAAAGA	0.166
GATGTAAA	0.35
CCTGTCGC	-0.046

Sequence	PBM E-score
GCTCCTAA	0.118
CATGTATC	0.277
CTATGCAA	0.0284
TATAGGGA	-0.0815
AATTGCCC	0.0147
AGCATGTC	0.218
GTGCCTAA	0.49
TACAGCGA	-0.184
AACTCTAG	0.00906
CCCAGCGC	-0.0444
GTGTAGTA	0.292
ATGACCAT	0.0148
ATGTAACA	0.373
GCGTAGAA	0.232
TAGAGGAA	-0.0809
CGAATAAC	0.0678
ATCCACGG	-0.0193
CCATCTCA	-0.228
AGCCTGCA	0.344
CCTATGCC	-0.0577
ATGTTAAA	0.392
CGACTTTC	0.0333
TGGCAAAA	0.0985

Sequence	PBM E-score
AATGTTAA	0.279
CAGACCAC	-0.109
AAGGAACA	0.453
CACTTTTA	0.117
GCGTGTAA	0.431
ATCGGCGG	-0.342
ATCGCCAG	-0.289
GGCAGGAA	0.419
AGGTGTAG	0.0602
AAATCGCC	-0.255
CATAGGAA	0.231
CAATTACG	0.26
CCTCTAGA	-0.0256
AGGTTGGA	-0.173
CTGTTAAC	0.199
CATTTCGG	-0.063
AACCTGAC	-0.0317
GTCATGGA	-0.179
CACAGCTC	0.0935
AAGCAAGC	-0.162
ACGCCGGC	-0.185
ACTACATG	0.362
AAGACATC	-0.0992

Sequence	PBM E-score
ATGGCAAC	-0.0341
CTTGCCGA	-0.0816
CGTAGCCA	-0.208
ACCAGTAG	-0.0459
TATGTACA	0.353
GATGTGTA	0.347
ATGCGGCA	-0.115
CATAGTGC	0.117
ATGGAACG	0.0262
AATGTAAA	0.374
CGACTCTC	-0.347
GGTGCCCA	0.293
AAGCAACT	-0.0233
TAAAAGCA	-0.123
ATGCTCAG	0.15
GTGGCCTA	0.0303
GTGATAGA	-0.0161
GAGACTCA	-0.251
AGCAGAAT	0.059
GAACCATC	-0.0773
